# Measured values from PubChem BioAssay.
# The source made the active and inactive calls. Cut-off read from the data, not from the text of the source, unless noted: active = inhibition above about 80%; inactive = the rest.
# Assays:
# [1] = growth inhibition, single agent or in combination, cell-based, chromothripsis tumors, cisplatin or BGB combos (AID 1671449); conditions: LFS_MB_P medulloblastoma cells;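 note: cells exposed for 96 hours; 0% = vehicle DMSO and 100% = killing by high DMSO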
# [2] = growth inhibition, single agent and combos, cell-based, chromothripsis tumors, cisplatin or BGB combos (AID 1671450); conditions: HDN33 neuroblastoma cells, stronger effect = higher value;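 note: cells exposed to compound for four days; 0% = vehicle DMSO and 100% = cell killing by high DMSO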
# [3] = growth inhibition, single agents and combos, ICB984, cell-based, cisplatin or BGB combos, synergistic combos for chromothripsis tumors (AID 1671451; call rule not given here;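 note: cells exposed for 96 hours before readout; 0% = vehicle DMSO and 100% = killing by high DMSO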); conditions: ICB984 medulloblastoma cells, drug combinations, stronger effect = higher value
# [4] = growth inhibition, single agents and combos, LFS_MB_1R, cell-based, cisplatin or BGB combos, synergistic combos for chromothripsis tumors (AID 1671452); conditions: LFS_MB_1R medulloblastoma cells, stronger effect = higher value;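 note: cells exposed for 96 hours before readout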
# [5] = growth inhibition, single agents and combos, HTB85, cell-based, BGB or cisplatin IC20 combos, synergistic combos for chromothripsis tumors (AID 1671453); conditions: HTB85 osteosarcoma cells, drug combinations, stronger effect = higher value;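 note: cells exposed for 96 hours before readout; 0% = vehicle DMSO and 100% = high DMSO killing control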
# [6] = growth inhibition, single agents and combos, CRL2098, cell-based, BGB or cisplatin IC20 combos, synergistic combos for chromothripsis tumors (AID 1671454); conditions: CRL2098 osteosarcoma cells, drug combinations, stronger effect = higher value;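 note: cells exposed for 96 h before readout; 0% = vehicle DMSO and 100% = killing by high DMSO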
# [7] = growth inhibition, single agents and combos, HD-MB03, cell-based, BGB or cisplatin IC20 combos, synergistic combos for chromothripsis tumors (AID 1671455; in the data active = inhibition above about 83%;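 note: 0% = vehicle DMSO and 100% = high DMSO as cytotoxic control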); conditions: HD-MB03 medulloblastoma cells, stronger effect = higher value
# [8] = growth inhibition, single agents and combos, UWB1.289, cell-based, BGB or cisplatin combos, synergistic combos for chromothripsis tumors (AID 1671456); conditions: UWB1.289 ovarian carcinoma cells, stronger effect = higher value;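 note: cells exposed to compound for four days; 0% = vehicle DMSO and 100% = killing by high DMSO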
# [9] = growth inhibition, single agents and combos, LFS_MB_2R, cell-based, cisplatin combos, synergistic combos for chromothripsis tumors (AID 1671457); conditions: LFS_MB_2R medulloblastoma cells, stronger effect = higher value;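 note: cells exposed to compound for four days before readout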
# [10] = growth inhibition, MDA-MB-436, cell-based, BGB or cisplatin combos, synergistic combos for chromothripsis tumors (AID 1671458; call rule not given here;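 note: cells exposed for 96 hours; 0% = vehicle DMSO and 100% = killing by high DMSO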); conditions: MDA-MB-436 breast carcinoma growth inhibition, drug combinations, stronger effect = higher value
# [11] = UWB1.289_BRCA1 ovarian cancer growth, cell-based, BGB or cisplatin combinations (AID 1671459); conditions: UWB1.289 BRCA1 ovarian carcinoma, drug combinations, stronger effect = higher value
# [12] = drug combination toxicity in non-malignant astrocytes – cell-based, BGB or cisplatin IC20 combos, cytotoxicity control for chromothriptic childhood tumor combination screen (AID 1671460); conditions: Human astrocytes, viability inhibition, drug combinations, at 0.5 µM, stronger effect = higher value;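 note: cells exposed to compounds for 96 hours before viability readout; 0% = vehicle and 100% = killing control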
# [13] = BT084 cell growth, single and combined drugs, ICGC_MB145, cisplatin and BGB IC40 combos (AID 1671461); conditions: BT084 medulloblastoma cells, drug combinations, stronger effect = higher value;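 note: cells exposed to drugs for 96 hours; 0% = vehicle DMSO and 100% = high DMSO full killing control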
# [14] = RCMB18 cell growth, single agent and combined, cisplatin and BGB IC40 combos (AID 1671462); conditions: RCMB18 medulloblastoma cells, stronger effect = higher value;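 note: cells exposed to compound for four days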
# [15] = CRL1545 cell growth, single agent and combined, cisplatin and BGB IC20 combos (AID 1671464); conditions: CRL1545 osteosarcoma cells, stronger effect = higher value;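 note: cells exposed to compound for 96 hours before readout; 0% = vehicle DMSO and 100% = high DMSO killing control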
# [16] = measured here: combination with BGB IC40, at 0.05 µM
# [17] = measured here: with BGB IC20 combination, at 0.5 µM
# [18] = measured here: with cisplatin IC20 combination, at 0.5 µM
# [19] = measured here: combination with cisplatin, at 0.5 µM
# [20] = measured here: combination with cisplatin, at 5 µM
structure (smiles),measurement,setting,value
Cn1cnc2[nH]c(=O)[nH]c(=O)c21,inhibition,"[1]; at 0.5 µM, stronger effect = higher value",-31.2% (inactive)
same,inhibition,"[1]; measured here: combination with BGB IC20, at 0.005 µM",-23.8%
same,inhibition,"[1]; measured here: combination with BGB IC40, at 0.005 µM",-24.9%
same,inhibition,[1]; [16],-15.5%
same,inhibition,"[1]; measured here: combination with cisplatin, at 0.5 µM, stronger effect = higher value",-52.2%
same,inhibition,"[1]; measured here: combination with cisplatin, at 5 µM, stronger effect = higher value",-16.9%
same,inhibition,"[2]; BGB combo, at 5 µM",-14.9%
same,inhibition,[2]; at 0.5 µM,-29.3% (inactive)
same,inhibition,"[2]; cisplatin combo, at 5 µM",-9.77%
same,inhibition,[2]; [17],-37.1%
same,inhibition,[2]; [18],-7.77%
same,inhibition,"[2]; single agent, at 5 µM",-7.59%
same,inhibition,"[3]; BGB IC20 combo, at 0.005 µM",-15.3%
same,inhibition,"[3]; BGB IC40 combo, at 0.005 µM",-28.7%
same,inhibition,"[3]; BGB IC40 combo, at 0.05 µM",-16.7%
same,inhibition,[3]; at 0.5 µM,-24.9% (inactive)
same,inhibition,"[3]; cisplatin combo, at 0.05 µM",-16.7%
same,inhibition,"[3]; cisplatin combo, at 0.5 µM",-33.2%
same,inhibition,"[3]; cisplatin combo, at 5 µM",-13.6%
same,inhibition,"[3]; measured here: 5 uM single agent, at 5 µM",2.87%
same,inhibition,[4]; at 0.5 µM,-24.6% (inactive)
same,inhibition,[4]; [16],-0.159%
same,inhibition,[4]; [19],11.9%
same,inhibition,[4]; [20],-7.74%
same,inhibition,[5]; at 0.5 µM,-29.8% (inactive)
same,inhibition,"[5]; measured here: with BGB IC20, at 0.5 µM",-76.7%
same,inhibition,"[5]; measured here: with BGB IC20, at 5 µM",-27.8%
same,inhibition,"[5]; measured here: with cisplatin IC20, at 0.5 µM",0.051%
same,inhibition,"[5]; measured here: with cisplatin IC20, at 5 µM",18.6%
same,inhibition,"[5]; single agent, at 5 µM",-24.4%
same,inhibition,[6]; at 0.5 µM,-69.2% (inactive)
same,inhibition,"[6]; measured here: combination with BGB at IC20, at 0.5 µM",-77.5%
same,inhibition,"[6]; measured here: combination with cisplatin at IC20, at 0.5 µM",-102%
same,inhibition,[7]; at 0.5 µM,-10.2% (inactive)
same,inhibition,"[7]; measured here: combo with BGB at IC20, at 0.5 µM",-8.65%
same,inhibition,"[7]; measured here: combo with cisplatin at IC20, at 0.5 µM",-11.2%
same,inhibition,[8]; at 0.5 µM,-8.42% (inactive)
same,inhibition,"[8]; measured here: inhibition with BGB combination, at 0.05 µM",-20.6%
same,inhibition,"[8]; measured here: inhibition with cisplatin combination, at 0.05 µM",-21.4%
same,inhibition,[9]; at 0.5 µM,-6.27% (inactive)
same,inhibition,[9]; [19],-10.9%
same,inhibition,[9]; [20],-15.8%
same,inhibition,[10]; at 0.5 µM,-15.1% (inactive)
same,inhibition,"[10]; measured here: BGB combination, at 0.5 µM",-7.33%
same,inhibition,"[10]; measured here: BGB combination, at 5 µM",-1.97%
same,inhibition,"[10]; measured here: cisplatin combination, at 0.5 µM",-35.1%
same,inhibition,"[10]; measured here: cisplatin combination, at 5 µM",-7.26%
same,inhibition,"[11]; BGB combination, concentration series, at 5 µM",-2.15%
same,inhibition,[11]; at 0.5 µM,-8.08% (inactive)
same,inhibition,"[11]; cisplatin combination, concentration series, at 5 µM",4.95%
same,inhibition,[12],14% (inactive)
same,inhibition,[12]; measured here: combo with BGB IC20,17.9%
same,inhibition,[12]; measured here: combo with cisplatin IC20,4.38%
same,inhibition,[13]; at 0.5 µM,-17.3% (inactive)
same,inhibition,"[13]; cisplatin combination, at 0.5 µM",-7.22%
same,inhibition,"[13]; cisplatin combination, at 5 µM",-68.1%
same,inhibition,"[13]; measured here: BGB IC40 combination 0.05 uM, at 0.05 µM",-20.6%
same,inhibition,"[13]; single agent, at 5 µM",-30.4%
same,inhibition,[14]; at 0.5 µM,-15.8% (inactive)
same,inhibition,"[14]; cisplatin combo, at 5 µM",-20.1%
same,inhibition,"[14]; measured here: BGB IC40 combination, at 0.05 µM",-17.4%
same,inhibition,[14]; [19],-33.2%
same,inhibition,"[14]; single agent, at 5 µM",-24.4%
same,inhibition,[15]; at 0.5 µM,-15.4% (inactive)
same,inhibition,[15]; [17],4.76%
same,inhibition,[15]; [18],-25.6%
same,inhibition,"[15]; single agent, at 0.05 µM",-33.9%
same,inhibition,"[15]; single agent, at 5 µM",-5.96%
